The panel holds about 83,000 compounds, 20% with a hit somewhere; the sample as a whole holds those more often.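 Percent growth is the endpoint: 0 to 100 indicates growth inhibition (40 means 60% inhibition), 0 means no net growth, and negative values indicate cell death.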 Values without a mark were called inactive. Activity calls are given as the source filed them. The calls were made as follows: active = growth percent below 10; inactive = the rest.
How the values were obtained:
Assay in all cases: NCI-60 one-dose screen, 48 h (100 = growth as untreated, 0 = no growth, -100 = all killed)
Conditions in all cases: 10 µM unless noted
SR leukemia = system: SR leukemia
RPMI-8226 leukemia = system: RPMI-8226 leukemia
OVCAR-8 ovarian = system: OVCAR-8 ovarian
OVCAR-5 ovarian = system: OVCAR-5 ovarian
OVCAR-4 ovarian = system: OVCAR-4 ovarian
SK-OV-3 ovarian = system: SK-OV-3 ovarian
IGROV1 ovarian = system: IGROV1 ovarian
OVCAR-3 ovarian = system: OVCAR-3 ovarian
HS 578T breast = system: HS 578T breast
NCI/ADR-RES ovarian = system: NCI/ADR-RES ovarian
T-47D breast = system: T-47D breast
BT-549 breast = system: BT-549 breast
MDA-MB-435 melanoma = system: MDA-MB-435 melanoma
SW-620 colon = system: SW-620 colon
MCF7 breast = system: MCF7 breast
HCC-2998 colon = system: HCC-2998 colon
KM12 colon = system: KM12 colon
HCT-116 colon = system: HCT-116 colon

Compound	growth (SR leukemia)	growth (RPMI-8226 leukemia)	growth (OVCAR-8 ovarian)	growth (OVCAR-5 ovarian)	growth (OVCAR-4 ovarian)	growth (SK-OV-3 ovarian)	growth (IGROV1 ovarian)	growth (OVCAR-3 ovarian)	growth (HS 578T breast)	growth (NCI/ADR-RES ovarian)	growth (T-47D breast)	growth (BT-549 breast)	growth (MDA-MB-435 melanoma)	growth (SW-620 colon)	growth (MCF7 breast)	growth (HCC-2998 colon)	growth (KM12 colon)	growth (HCT-116 colon)
CC1(C)NCCC[C@]2(C)[C@H]3CC(=O)[C@H]4[C@@H]5C[C@](C)(CO)CC[C@]5(C)CC[C@@]4(C)[C@]3(C)CC[C@@H]12	82%	95%	114%	98.3%	92%	110%	98.1%	89.8%	99.4%	105%	87.5%	103%	92.2%	98.6%	87.3%	100%	95.4%	–
COC(=O)C(OC(C)=O)C(OC(C)=O)c1ccc(OC)c(OC)c1 (stereo not drawn)	90.9%	103%	103%	108%	94.2%	110%	114%	104%	110%	94.1%	75.4%	104%	106%	118%	85.4%	108%	102%	81.8%
COc1cc(C2C3CC4CCCC[C@H]4N3[C@@]3(C(=O)Nc4cc(Cl)ccc43)C2C(=O)c2nc3ccccc3[nH]2)cc(OC)c1OC (stereo partly drawn)	38.3%	23.6%	70.7%	73.7%	56.3%	94.3%	62.1%	69.7%	74%	66.8%	36.3%	76%	53.1%	60.5%	30.4%	69.9%	60.6%	–
Cc1cccc(NC(=O)Nc2ccc(-n3cnc4cc(-c5ccc(O)cc5)ccc43)cc2)c1	19.7%	12.4%	17.6%	76.8%	27.4%	60.3%	33.2%	20.4%	82%	39.5%	4.01% (active)	70.8%	25.9%	29.6%	16.9%	63.6%	–	–
Cc1ccc(C(=O)/C(=C\c2ccc([N+](=O)[O-])cc2)S(=O)Cc2ccc(F)cc2)cc1 (stereo not drawn)	7.86% (active)	-21.3% (active)	12.5%	37.3%	30.6%	102%	-16.8% (active)	9.09% (active)	21.9%	26.8%	-26.6% (active)	-0.818% (active)	45.5%	-27.7% (active)	7.88% (active)	22.8%	19.4%	–
O=Cc1cc2ccccc2nc1Oc1ccc(C(F)(F)F)cc1	23.6%	33%	91%	99.2%	98.6%	81.5%	68.3%	96.7%	89.7%	92.9%	83.7%	99.7%	103%	67%	48.1%	108%	92.4%	–
O=C1Nc2cc(-c3ccc(NC(=O)c4ccccc4)cc3)ccc2/C1=C/c1ccc[nH]1	29.7%	101%	101%	110%	70%	110%	95.3%	93.9%	115%	90.1%	35.7%	89.1%	99.5%	105%	8.35% (active)	99.8%	68.7%	–
CCC(=O)Oc1ccc(/C(=C(\C)c2ccccc2)c2ccc(OCCN3CCCCC3)cc2)cc1	20.3%	62.9%	81.6%	90.9%	80.6%	75.5%	93.8%	84.3%	72.9%	74.8%	34.3%	82.6%	81.4%	87.1%	24.2%	65.2%	65%	–
O=C(Nc1ccc(NC(=O)c2cc(=O)[nH]c3ccccc23)cc1)Nc1cccc(Cl)c1	36.2%	96.3%	85.9%	87.9%	78.8%	74.8%	69%	89.2%	93.5%	94.9%	68.6%	79%	97%	89.9%	76%	83.6%	-55.9% (active)	–
N#Cc1cccc(-c2ccc3c(c2)NC(=O)/C3=C\c2ccc[nH]2)c1	3.89% (active)	54.1%	85.9%	38.5%	30.9%	24.1%	34.2%	30.7%	92.1%	76.1%	-28.7% (active)	17.4%	43.9%	51.6%	10.1%	36%	20.4%	73%
CC/C(=C\c1ccc(OC)cc1)C(=O)c1ccc(OC)cc1	108%	32.2%	74%	103%	77.2%	106%	67.2%	211%	99.9%	86.7%	85.8%	135%	73.1%	94.2%	107%	93.5%	96.3%	–
COc1cc(NCCCCCNC(C)(C)C)c2ncccc2c1	113%	7.94% (active)	102%	110%	22.6%	97%	37.2%	81.2%	88.3%	85.4%	19.9%	109%	94.6%	96.7%	-54.4% (active)	97.5%	95.4%	–
NC1[C@H](c2c[nH]c3ccccc23)c2c([nH]c3ccccc23)[C@H]1c1c[nH]c2ccccc12 (stereo partly drawn)	81.7%	77.7%	99.8%	92.7%	86.6%	115%	63.9%	78.2%	83.8%	81.7%	94.9%	105%	100%	96.3%	90.8%	97.3%	91%	–
COc1cccc(-c2cc(C(=O)Nc3ccc(/C=C/c4ccc(OC5CCN(C)CC5)cc4)cc3)ccc2OC)c1	-44.4% (active)	-32.7% (active)	-38.8% (active)	25.2%	-56.5% (active)	109%	-56.3% (active)	-82.9% (active)	-22.9% (active)	-11.2% (active)	53%	23.1%	-77.4% (active)	-60.5% (active)	-34.9% (active)	74.9%	-72.8% (active)	–
CCCNC(=O)Oc1ccc(/C(=C(\C)c2ccccc2)c2ccc(OCCCN(C)C)cc2)cc1	4.87% (active)	63.4%	86.6%	80.5%	79.7%	71.9%	89.5%	83%	55.3%	77.7%	33.3%	83%	63%	90%	21.7%	64.8%	67.2%	54.2%
C=C1C(=O)O[C@H]2[C@H]1CC/C(CNC(=O)c1cccc3ccccc13)=C\CC[C@@]1(C)O[C@@H]21	16.5%	2.93% (active)	43.5%	68.8%	63.2%	110%	31.3%	24.8%	69.9%	80.9%	46%	46.9%	40.2%	16.5%	24.4%	88%	83.2%	-21.6% (active)
NC(=O)Nc1ccc(-n2cnc3cc(-c4ccc(O)cc4)ccc32)cc1	88.1%	91.5%	97.4%	97.5%	89%	137%	108%	108%	109%	103%	59.7%	88.2%	96.8%	114%	93.7%	110%	21.8%	91.8%

From PubChem BioAssay (NCI)
